# PubChem BioAssay
# Values joined by “and” are separate entries in the source; they are usually repeats but may differ in a detail not shown here. Equal entries are not always repeated. Results filed as inconclusive are left out. For part of these data: Potency and affinity values are given separately. Active and inactive are the calls of the source. Unless noted, the limit is not given here; nearly all actives have AC50 up to about 26 µM.
# How the values were obtained:
# [1] = growth inhibition of DIPG glioma cells, dose response, cell-based, SU-DIPG-XVII, MIPE5.0, CellTiter-Glo, qHTS (AID 1347060); conditions: SU-DIPG-XVII viability, CellTiter-Glo ATP luminescence;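 as to AC50: cells exposed to compound for 48 hours before viability readout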
# [2] = growth inhibition of DIPG glioma cells, dose response, cell-based, SU-DIPG-XIII, MIPE4.0, CellTiter-Glo, qHTS (AID 1347061; cut-off not given, nearly all actives have AC50 up to about 37 µM;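 also: cells exposed to compound for 48 hours before readout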); conditions: SU-DIPG-XIII viability, CellTiter-Glo ATP luminescence
# [3] = growth inhibition of DIPG glioma cells, dose response, cell-based, SU-DIPG-XIII, MIPE5.0, CellTiter-Glo, qHTS (AID 1347064; cut-off not given, nearly all actives have AC50 up to about 23 µM); conditions: SU-DIPG-XIII viability, CellTiter-Glo ATP luminescence
# [4] = viability loss in pontine glioma line – cell-based, SU-DIPG-XXV, MIPE5.0, CellTiter-Glo, qHTS, dose response (AID 1347065); conditions: CellTiter-Glo ATP luminescence;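 also: cells exposed to compound for 48 hours before ATP readout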
# [5] = JHH-DIPG-1 glioma cell viability, MIPE5.0 library, CellTiter-Glo luminescence, qHTS (AID 1347067); conditions: JHH-DIPG-1 glioma viability, CellTiter-Glo ATP luminescence;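 also: cells exposed to compound for 48 hours before readout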
# [6] = SU-DIPG-XXV glioma cell viability, MIPE5.0 library, qHTS (AID 1347068; cut-off not given, nearly all actives have IC50 up to about 30 µM)
# [7] = test system: Neuropilin-2 / VEGF-C interaction (human); experiment: inhibitors of NRP2–VEGF-C binding, biochemical, microplate binding format, z-score (AID 743281; call rule not given here); conditions: microplate NRP2/VEGF-C binding assay; stronger effect = lower value
# [8] = growth inhibition of DIPG glioma cells, dose response, cell-based, JHH-DIPG-1, MIPE4.0, CellTiter-Glo, qHTS (AID 1347062; cut-off not given, nearly all actives have AC50 up to about 27 µM); conditions: JHH-DIPG-1 viability, CellTiter-Glo ATP luminescence
# [9] = growth inhibition of DIPG glioma cells, dose response, cell-based, SU-DIPG-IV, MIPE4.0, CellTiter-Glo, qHTS (AID 1347063; cut-off not given, nearly all actives have AC50 up to about 30 µM;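 also: compound exposure lasted 48 hours before the viability readout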); conditions: SU-DIPG-IV viability, CellTiter-Glo ATP luminescence
# [10] = target: ATP-dependent translocase ABCB1 (Homo sapiens) (UniProt P08183); experiment: MDR1 (ABCB1) efflux transporter inhibition, cell-based (AID 377; in the data active = fluorescence slope change above about 50%); conditions: MDR1-expressing cells, fluorescent substrate accumulation slope; stronger effect = higher value; concentration not given here
# Chain of ATP-dependent translocase ABCB1 (Homo sapiens) (P08183 whole entry, looked up): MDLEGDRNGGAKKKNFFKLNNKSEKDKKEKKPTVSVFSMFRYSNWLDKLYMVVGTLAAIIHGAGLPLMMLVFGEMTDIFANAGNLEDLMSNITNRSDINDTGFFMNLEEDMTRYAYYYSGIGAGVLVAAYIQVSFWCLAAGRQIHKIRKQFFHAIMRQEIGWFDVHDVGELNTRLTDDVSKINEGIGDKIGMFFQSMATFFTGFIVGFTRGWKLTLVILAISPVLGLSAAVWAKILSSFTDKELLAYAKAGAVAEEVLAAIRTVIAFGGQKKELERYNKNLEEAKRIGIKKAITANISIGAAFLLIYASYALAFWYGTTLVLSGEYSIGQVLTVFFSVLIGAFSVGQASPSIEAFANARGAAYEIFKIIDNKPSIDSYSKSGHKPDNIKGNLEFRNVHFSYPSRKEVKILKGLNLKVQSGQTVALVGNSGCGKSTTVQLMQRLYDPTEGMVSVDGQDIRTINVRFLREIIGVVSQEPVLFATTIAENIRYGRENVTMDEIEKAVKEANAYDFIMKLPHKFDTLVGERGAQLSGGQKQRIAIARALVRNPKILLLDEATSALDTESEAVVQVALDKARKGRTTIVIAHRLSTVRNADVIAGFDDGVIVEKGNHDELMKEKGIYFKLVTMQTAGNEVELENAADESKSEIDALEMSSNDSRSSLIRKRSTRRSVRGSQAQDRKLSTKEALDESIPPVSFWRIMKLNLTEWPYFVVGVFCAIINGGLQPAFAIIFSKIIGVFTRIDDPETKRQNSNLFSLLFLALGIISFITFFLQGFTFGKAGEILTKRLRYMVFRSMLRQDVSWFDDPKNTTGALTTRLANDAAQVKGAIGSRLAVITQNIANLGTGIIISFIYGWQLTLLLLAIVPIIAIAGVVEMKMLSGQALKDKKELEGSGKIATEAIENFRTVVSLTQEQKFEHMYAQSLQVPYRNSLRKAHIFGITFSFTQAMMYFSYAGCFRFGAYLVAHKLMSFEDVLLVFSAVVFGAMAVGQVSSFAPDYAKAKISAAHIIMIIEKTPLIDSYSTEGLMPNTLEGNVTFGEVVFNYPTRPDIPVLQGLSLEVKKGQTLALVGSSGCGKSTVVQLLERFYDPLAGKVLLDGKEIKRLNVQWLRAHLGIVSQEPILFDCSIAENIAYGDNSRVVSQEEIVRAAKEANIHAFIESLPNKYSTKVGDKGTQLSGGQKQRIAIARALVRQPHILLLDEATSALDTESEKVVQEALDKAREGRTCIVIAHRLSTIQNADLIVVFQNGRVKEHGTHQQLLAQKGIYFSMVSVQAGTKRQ
# [11] = rescue of polyQ-huntingtin neuronal dysfunction in worms, whole organism, C. elegans mechanosensory neurons, N-terminal huntingtin (AID 1599); conditions: touch response, stronger effect = higher value
# [12] = inhibitors of polyQ protein aggregation (AID 1604); conditions: polyglutamine-induced protein aggregation inhibition assay; stronger effect = higher value; tested at 2.5 µM
# [13] = enhancers of glutamate uptake in motor neurons, MN-1 cell line (AID 1612); conditions: MN-1 motor neuron cells, stronger effect = higher value;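 also: tested at 1 µM final; 0% = mean of DMSO vehicle wells on each plate; positive means more glutamate uptake than control and negative means less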
# [14] = reducers of polyQ inclusions in PC12 cells, cell-based, NGF-treated PC12, GFPQ80 (AID 1614); conditions: PC12 NGF-treated GFP-polyQ80 inclusion reduction;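 also: lower means fewer inclusions and 0 means no inclusions at all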
# [15] = suppressors of polyglutamine aggregation in yeast, 75Q-TubH (AID 1616); conditions: S. cerevisiae 75Q-TubH polyglutamine aggregation suppression; stronger effect = higher value
# [16] = test system: Hepatitis C virus NS3 helicase; experiment: HCV NS3 helicase inhibitors, primary screen, biochemical, fluorescence polarization, LOPAC1280 library (AID 687035; in the data active = inhibition above about 37%); conditions: Purified HCV NS3 helicase, Cy5-dT15 ssDNA binding fluorescence polarization; stronger effect = higher value; concentration not given here
# [17] = Cy5 fluorescence quenching or enhancement artefacts, artefact control for HCV NS3 helicase inhibitor project, biochemical, LOPAC1280 (AID 687037; call rule not given here); conditions: Cy5-DNA-NS3h complex fluorescence interference counterscreen
# [18] = inhibitors of Cryptococcus chitosan production, flow cytometry, Cibacron Brilliant Red staining (AID 1347148; call rule not given here;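 also: compound exposure lasted three days at 37 degrees C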); conditions: Cryptococcus neoformans chitosan, stronger effect = lower value; at 10 µM unless noted
# [19] = LFS_MB_P medulloblastoma growth inhibition, cell-based, chromothripsis tumors, cisplatin or BGB combos (AID 1671449; in the data active = inhibition above about 80%;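 also: cells exposed for 96 hours; 0% = vehicle DMSO and 100% = killing by high DMSO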); conditions: LFS_MB_P medulloblastoma cells
# [20] = ICB984 medulloblastoma cell growth inhibition, synergistic combos for chromothripsis tumors, cisplatin or BGB combos (AID 1671451; call rule not given here;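 also: cells exposed for 96 hours before readout; 0% = vehicle DMSO and 100% = killing by high DMSO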); conditions: ICB984 medulloblastoma cells, drug combinations, stronger effect = higher value
compound,measurement,setting,value
O=C(NCC1CCCCN1)c1cc(OCC(F)(F)F)ccc1OCC(F)(F)F (centres undefined),outcome,[1],inactive
same,outcome,[2],inactive
same,outcome,[3],inactive
same,outcome,[4],inactive
same,outcome,[5],inactive
same,outcome,[6],inactive
Clc1ccccc1CN1CCc2sccc2C1,z-score,[7],0.918 (inactive)
same,outcome,[1],inactive
same,outcome,[2],inactive
same,outcome,[8],inactive
same,outcome,[3],inactive
same,outcome,[4],inactive
same,outcome,[5],inactive
same,outcome,[6],inactive
CC1(C)[C@H](C(=O)O)N2C(=O)C[C@H]2S1(=O)=O,outcome,[8],inactive
same,outcome,[9],inactive
COc1ccc(-c2nc3ccc(C4=NNC(=O)CC4C)cc3[nH]2)cc1 (centres undefined),AC50,[1],16.6 µM (active)
same,outcome,[2],inactive
same,outcome,[8],inactive
C[N+]1(C)CCC(OC(=O)C(O)(c2ccccc2)C2CCCC2)C1 (centres undefined),z-score,[7],-0.121 (inactive)
NCCCC(O)(P(=O)(O)O)P(=O)(O)O,outcome,[1],inactive
same,outcome,[2],inactive
same,outcome,[8],inactive
same,outcome,[3],inactive
same,outcome,[4],inactive
same,outcome,[5],inactive
same,outcome,[6],inactive
O=C(O)CCn1c2c(c3ccccc31)C[C@H](NS(=O)(=O)c1ccc(F)cc1)CC2,outcome,[1],inactive
same,outcome,[2],inactive
same,outcome,[8],inactive
same,outcome,[4],inactive
same,outcome,[5],inactive
same,outcome,[6],inactive
O=C(O)c1cn(C2CC2)c2cc(N3CCNCC3)c(F)cc2c1=O,fluorescence slope change,[10],54.5% (active)
same,rescue above control,[11],13.4
same,inhibition of aggregation,[12],20.6%
same,glutamate uptake change,[13],-1.59%
same,inclusion score,[14],2
same,aggregation suppression score,[15],1.3
same,outcome,[1],inactive
same,outcome,[2],inactive
same,outcome,[8],inactive
same,outcome,[3],inactive
same,outcome,[4],inactive
same,outcome,[5],inactive
same,outcome,[6],inactive
CC(C)(C)c1ccc(C(O)CCCN2CCC(C(O)(c3ccccc3)c3ccccc3)CC2)cc1 (centres undefined),fluorescence slope change,[10],182% (active)
same,inhibition of aggregation,[12],4.76%
same,glutamate uptake change,[13],-7.35%
same,aggregation suppression score,[15],0.868
same,inhibition,[16],-3% (inactive)
same,fluorescence ratio (interference),[17],0.9 (inactive)
CC(C)(C(=O)O)c1ccc(C(O)CCCN2CCC(C(O)(c3ccccc3)c3ccccc3)CC2)cc1 (centres undefined),inhibition,[16],-1% (inactive)
same,fluorescence ratio (interference),[17],1.1 (inactive)
O=S(=O)(c1cccc2cnccc12)N1CCCNCC1,outcome,[1],inactive
same,outcome,[2],inactive
same,outcome,[8],inactive
same,outcome,[3],inactive
same,outcome,[4],inactive
same,outcome,[5],inactive
same,outcome,[6],inactive
same,fold fluorescence,[18],2.56 [at 137.3 µM] (active)
CC(C)c1c(C(=O)Nc2ccccc2)c(-c2ccccc2)c(-c2ccc(F)cc2)n1CC[C@@H](O)C[C@@H](O)CC(=O)O,outcome,[3],inactive
same,outcome,[6],inactive
Cc1ccc(/C(=C\CN2CCCC2)c2ccccn2)cc1,fluorescence slope change,[10],91.4% (active)
same,rescue above control,[11],-10.7
same,inhibition of aggregation,[12],23.8%
same,glutamate uptake change,[13],-7.2%
same,inclusion score,[14],2
same,aggregation suppression score,[15],0.939
same,inhibition,[16],1% (inactive)
same,fluorescence ratio (interference),[17],1 (inactive)
O=C(O)COCCN1CCN(C(c2ccccc2)c2ccc(Cl)cc2)CC1 (centres undefined),fluorescence slope change,[10],28.7% (inactive)
same,inhibition,[16],-1% (inactive)
same,fluorescence ratio (interference),[17],1 (inactive)
same,outcome,[2],inactive
same,outcome,[8],inactive
same,outcome,[9],inactive
CC(C)(C)CC(C)(C)c1ccc(OCCOCC[N+](C)(C)Cc2ccccc2)cc1,fluorescence slope change,[10],152% (active)
same,rescue above control,[11],0
same,inhibition of aggregation,[12],58.6%
same,glutamate uptake change,[13],-11.3%
same,aggregation suppression score,[15],-0.0343
CC1=C(/C=C/C(C)=C/C=C/C(C)=C\C(=O)O)C(C)(C)CCC1,fold fluorescence,[18],5.81 (inactive)
CN(C)c1nc(N(C)C)nc(N(C)C)n1,inhibition,"[19]; at 0.5 µM, stronger effect = higher value",-34.2% (inactive) and -27.6% (inactive)
same,inhibition,"[19]; measured here: combination with BGB IC20, at 0.005 µM",-17.9% and -27.7%
same,inhibition,"[19]; measured here: combination with BGB IC40, at 0.005 µM",-17.9% and -14.9%
same,inhibition,"[19]; measured here: combination with BGB IC40, at 0.05 µM",-9.42% and -37.8%
same,inhibition,"[19]; measured here: combination with cisplatin, at 0.5 µM, stronger effect = higher value",-34.2% and -25.4%
same,inhibition,"[19]; measured here: combination with cisplatin, at 5 µM, stronger effect = higher value",-44.4% and -48.3%
same,inhibition,"[20]; BGB IC20 combo, at 0.005 µM",-31.6% and 0.139%
same,inhibition,"[20]; BGB IC40 combo, at 0.005 µM",-11.1% and -14.4%
same,inhibition,"[20]; BGB IC40 combo, at 0.05 µM",-16% and -10.6%
same,inhibition,[20]; at 0.5 µM,-16.4% (inactive) and -22.8% (inactive)
same,inhibition,"[20]; cisplatin combo, at 0.05 µM",-16% and -14.5%
same,inhibition,"[20]; cisplatin combo, at 0.5 µM",-23.9% and -10.7%
same,inhibition,"[20]; cisplatin combo, at 5 µM",-16.8% and 0.591%
same,inhibition,"[20]; measured here: 5 uM single agent, at 5 µM",-7.32% and -28.4%
Cc1ccc(N(CC2=NCCN2)c2cccc(O)c2)cc1,fluorescence slope change,[10],72.4% (active)
same,rescue above control,[11],-6.1
same,inhibition of aggregation,[12],56.3%
same,glutamate uptake change,[13],-12.3%
same,inclusion score,[14],2
same,aggregation suppression score,[15],1.42
same,inhibition,[16],-6% (inactive)
same,fluorescence ratio (interference),[17],0.9 (inactive)
same,outcome,[1],inactive
same,outcome,[2],inactive
same,outcome,[8],inactive
same,outcome,[3],inactive
same,outcome,[4],inactive
same,fold fluorescence,[18],4.52 [at 177.7 µM] (inactive)
CC(CCc1ccccc1)NCC(O)c1ccc(O)c(C(N)=O)c1 (centres undefined),rescue above control,[11],19.4
same,inhibition of aggregation,[12],83.1%
same,glutamate uptake change,[13],-2.28%
same,inclusion score,[14],2
same,aggregation suppression score,[15],1.14
same,inhibition,[16],-4% (inactive)
same,fluorescence ratio (interference),[17],1 (inactive)
CC(C)[N+]1(C)C2CCC1CC(OC(=O)C(CO)c1ccccc1)C2 (centres undefined),outcome,[9],inactive
CC(=O)N=c1sc(S(N)(=O)=O)nn1C,fluorescence slope change,[10],65.4% (active)
same,rescue above control,[11],-0.14
same,inhibition of aggregation,[12],49.4%
same,glutamate uptake change,[13],-1.05%
same,inclusion score,[14],2
same,aggregation suppression score,[15],1.33
OC[C@H]1O[C@@H](Oc2cc(O)cc(/C=C/c3ccc(O)cc3)c2)[C@H](O)[C@@H](O)[C@@H]1O,z-score,[7],0.265 (inactive)
same,outcome,[8],inactive
same,outcome,[4],inactive
same,outcome,[5],inactive
same,outcome,[6],inactive
COc1ccc(-c2oc3c(CC=C(C)C)c(O[C@@H]4O[C@H](CO)[C@@H](O)[C@H](O)[C@H]4O)cc(O)c3c(=O)c2O[C@@H]2O[C@@H](C)[C@H](O)[C@@H](O)[C@H]2O)cc1,z-score,[7],0.976 (inactive)
O=C(O[C@@H]1Cc2c(O)cc(O)cc2O[C@@H]1c1cc(O)c(O)c(O)c1)c1cc(O)c(O)c(O)c1,z-score,[7],2.31 (inactive)
CCN1CCN(C(=O)N[C@@H](C(=O)N[C@@H]2C(=O)N3[C@@H]2SC(C)(C)[C@@H]3C(=O)O)c2ccccc2)C(=O)C1=O,fluorescence slope change,[10],1.5% (inactive)
CNCCC=C1c2ccccc2CCc2ccccc21,fluorescence slope change,[10],145% (active)
same,inhibition of aggregation,[12],72.7%
same,glutamate uptake change,[13],13.8%
same,aggregation suppression score,[15],1.32
same,inhibition,[16],-5% (inactive)
same,fluorescence ratio (interference),[17],1 (inactive)
CCCc1nc(C(C)(C)O)c(C(=O)OCc2oc(=O)oc2C)n1Cc1ccc(-c2ccccc2-c2nn[nH]n2)cc1,outcome,[7],inactive
C=CC1=C(C(=O)O)N2C(=O)[C@@H](NC(=O)/C(=N\O)c3csc(N)n3)[C@H]2SC1 (stereo in doubt),outcome,[7],inactive
same,outcome,[8],inactive
same,outcome,[9],inactive
